The results in this text go back to PubChem BioAssay AID1117282 (The Scripps Research Institute Molecular Screening Center, 2014).

The list shows a part of the results. Calls of active or inactive are those of the source.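 Rule for the calls: active = mean inhibition across replicates above a set limit taken from the earlier primary screen (cut at about 11% in these data); inactive = the rest.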

The target in the assay is RNA-editing ligase 1, mitochondrial (Trypanosoma brucei brucei) (UniProt P86926). The experiment in a line: TbREL1 RNA ligase inhibitors, confirmation, biochemical, FRET fluorescence, triplicate (AID 1117282).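 Note: 0% = REL1 with substrate and DMSO and 100% = REL1 plus control inhibitor NSC42067.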 The settings on record: TbREL1 RNA ligation, at 9.66 µM, active compounds read high.
RNA-editing ligase 1, mitochondrial (Trypanosoma brucei brucei), sequence (P86926 whole entry, looked up): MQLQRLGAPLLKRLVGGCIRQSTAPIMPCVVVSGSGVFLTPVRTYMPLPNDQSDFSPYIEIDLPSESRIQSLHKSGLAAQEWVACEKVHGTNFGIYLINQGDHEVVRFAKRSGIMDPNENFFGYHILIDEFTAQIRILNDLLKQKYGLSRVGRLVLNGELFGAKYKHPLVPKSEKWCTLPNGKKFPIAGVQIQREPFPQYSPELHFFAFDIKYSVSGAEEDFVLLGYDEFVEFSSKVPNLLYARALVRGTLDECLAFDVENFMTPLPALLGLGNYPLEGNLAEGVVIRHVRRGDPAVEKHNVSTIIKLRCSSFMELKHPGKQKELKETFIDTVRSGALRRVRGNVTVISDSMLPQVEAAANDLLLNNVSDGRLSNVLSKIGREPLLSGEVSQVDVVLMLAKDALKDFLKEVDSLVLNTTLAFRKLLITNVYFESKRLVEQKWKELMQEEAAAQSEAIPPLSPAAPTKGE
In the case of `Cc1nnsc1C(=O)Nc1cccc(Cl)c1C`, the inhibition is 2.09% (inactive). Next, `CCCCCn1c(=O)[nH]c2cc(C(=O)NCCCN3CCCCC3C)ccc2c1=O` (centres undefined): 7.94% (inactive); `COc1cc(NC(=O)CCS(=O)(=O)c2ccc3c(c2)oc(=O)n3C)cc(OC)c1`: 2.33% (inactive); `COC(=O)C1=C(C)N(Cc2cccc(C(F)(F)F)c2)C(=NCc2ccccc2)NC1c1ccccc1C(F)(F)F` (centres undefined): 21.2% (active).

What is called inhibition is the relative decrease from the control value, in per cent.
